ST2 inh: inhibitors of human ST2 (IL1RL1) binding to IL-33, primary screen, biochemical, AlphaLISA. inhibition, % for hits at 17 µM. AID 1259354, 2018. AlphaLISA ST2-Fc/biotin-IL-33 interaction, 1 h. actives 2.3% (n = 78,000). Interleukin-1 receptor-like 1 (Homo sapiens), Q01638; in the data active means inhibition above about 30%
Target sequence (Q01638 whole entry, looked up): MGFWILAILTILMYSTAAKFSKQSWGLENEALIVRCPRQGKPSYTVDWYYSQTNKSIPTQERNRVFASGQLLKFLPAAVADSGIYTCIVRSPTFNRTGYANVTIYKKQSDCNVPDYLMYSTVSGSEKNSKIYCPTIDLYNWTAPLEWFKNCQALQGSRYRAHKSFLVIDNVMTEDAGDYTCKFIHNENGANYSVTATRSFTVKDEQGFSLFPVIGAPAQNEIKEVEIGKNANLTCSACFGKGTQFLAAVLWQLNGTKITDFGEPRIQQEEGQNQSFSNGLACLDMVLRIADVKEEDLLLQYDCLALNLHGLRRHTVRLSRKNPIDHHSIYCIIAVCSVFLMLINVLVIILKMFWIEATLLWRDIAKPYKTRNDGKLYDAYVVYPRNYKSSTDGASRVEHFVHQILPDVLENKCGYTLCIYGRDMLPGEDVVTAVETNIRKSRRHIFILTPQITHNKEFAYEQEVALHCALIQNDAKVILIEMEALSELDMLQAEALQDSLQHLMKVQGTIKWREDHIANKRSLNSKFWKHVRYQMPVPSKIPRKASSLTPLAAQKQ
Numbers without * were called inactive; i = inactive. The full list was thinned out, with hits kept by preference.

SMILES | ST2 inh
CCOc1ccc(S(=O)(=O)NCC(OC)OC)c2cccnc12 | i
O=C(Nc1ccccc1[N+](=O)[O-])C1=NN=CC1[N+](=O)[O-] (stereo unspecified) | i
O=[N+]([O-])c1ccc(-c2nc3ccccc3o2)cc1 | i
O=C(CN1C(=O)C(=O)c2ccccc21)Nc1ccc(Br)cc1 | i
CNc1cc(-c2ccc3ccccc3n2)c2cc[nH]c2n1 | 52.0%*
CCC1Oc2ccccc2N(CC(=O)NCCCN2CCCCC2C)C1=O (stereo unspecified) | i
CCCSc1nnc2c(n1)OC(c1ccncc1)Nc1ccc(Br)cc1-2 (stereo unspecified) | i
CC(=O)N1CCc2cc(Br)cc(S(=O)(=O)CC(=O)Nc3ccc(Cl)cc3)c21 | i
Cc1ccc(C)c(C2=C/C(=C3/c4ccccc4-c4ncccc43)C(=O)O2)c1 | 43.0%*
CCOc1ccc(C(=O)Nc2ccc3nn(-c4ccc(OC)c(Cl)c4)nc3c2)cc1[N+](=O)[O-] | 40.0%*
CN(CC(=O)Nc1ccc(F)cc1)S(=O)(=O)c1ccc2c(c1)CCC(=O)N2 | i
O=C(CCS(=O)(=O)c1cccc2nsnc12)NC(c1ccccc1)c1ccccc1 | i
N#CCc1nc(-c2ccccc2)cs1 | i
COc1ccc(NC(=O)C2(c3ccccc3)CC2(Cl)Cl)c(OC)c1 (stereo unspecified) | i
CC1=C(C(=O)Nc2ccccn2)C(c2ccc(Br)cc2)C2=C(CC(C)(C)CC2=O)N1 (stereo unspecified) | i
CCCc1cc(C(=O)N2CCC3(CC2)C(=O)Nc2ccccc23)no1 | i
CC(=O)N1N=C(c2ccccc2)CC1c1ccc(Br)cc1 (stereo unspecified) | i
COc1ccc(-c2[nH]nc3c2C(c2cc4c(cc2Br)OCO4)C(C#N)=C(N)O3)cc1 (stereo unspecified) | i
O=C(N[C@H]1CCN2C(=O)c3cc(-c4ccccc4F)ccc3NC(=O)[C@@H]2C1)c1ccco1 | 60.0%*
Cc1ccc2c(c1)C1C=CCC1C(c1ccccc1Cl)N2 (stereo unspecified) | 33.0%*
Cc1ccc(C(C)C)c(OCC(=O)Nc2ccc3oc(-c4ccncc4)nc3c2)c1 | i
Cc1cc(C)c2c(n1)nn1c(C3CC3)cc(C(F)(F)F)nc21 | i
Cc1ccccc1NC(=O)C(NS(=O)(=O)c1cccs1)C(C)C (stereo unspecified) | i
CCCCNC(=O)C1c2ccccc2C(=O)N2CCc3cc(OCC)c(OCC)cc3C12 (stereo unspecified) | i
COCCn1c(CNC(=O)c2ccc(OC)cc2OC)nc2cccnc21 | i
SMILES | ST2 inh
Oc1c(Br)cc(C=Nc2ccc(N3CCOCC3)cc2)c(O)c1Br | 52.0%*
O=C(/C=C1\Sc2ccccc2NC1=O)NCc1ccc2c(c1)OCO2 | i
Cc1ccc(-n2ncc3c(NCc4cccc(Cl)c4)ncnc32)c(C)c1 | i
NS(=O)(=O)c1cccc(NC(=O)c2ccc3c(c2)OCCO3)c1 | i
O=C(c1ccc([N+](=O)[O-])cc1)c1ccc(Cl)c(Cl)c1 | 58.0%*
Cc1ccc(S(=O)(=O)Cc2noc([C@@H]3C[C@@H](O)CN3Cc3ccc(S(C)(=O)=O)cc3)n2)cc1 | i
CC1(C)CC(=O)c2c(CCCCc3n[nH]c4c3C(=O)CC(C)(C)C4)n[nH]c2C1 | i
CCS(=O)(=O)c1c(S(=O)(=O)CC)c2cc(C(C)(C)C)ccn2c1C(=O)c1ccc(F)cc1 | i
Cc1nnc(SCCn2c(N3CCCC(C)C3)nc3c2c(=O)[nH]c(=O)n3C)s1 (stereo unspecified) | i
Cn1c(CCC(=O)N2CCCC3(CNC(=O)O3)C2)nc2cccnc21 (stereo unspecified) | i
CCc1cc2c(C)cc(=O)oc2cc1OCc1ccccc1 | i
CN(C)C(=O)c1ccccc1-c1cccc(Cl)c1 | i
COc1ccc(C2=NN(S(=O)(=O)c3ccc(C)cc3)C(c3ccc(F)cc3)C2)cc1OC (stereo unspecified) | i
COc1ccccc1N1CCN(C(=O)c2cc3c(C)nc4ccccc4c3o2)CC1 | i
O=C(c1c(F)c(F)c(F)c(F)c1F)N1CCCCCC1 | i
Cc1ccc(S(=O)(=O)C(C)(C)C)s1 | i
Cc1ccc(CCN2C(=O)CCC2(C)C(=O)NC2CCCCCCC2)cc1 (stereo unspecified) | i
O=C(NCCCN1CCCC1)c1cc2cc3ccc(Cl)cc3nc2o1 | i
CCOC(=O)N1CCN(C(=O)c2ccc(N3CCC(NCCc4cccc(Cl)c4)CC3)cc2)CC1 | i
Cc1c(Nc2ncnc3sc4c(c23)CCCC4)c(=O)n(-c2ccccc2)n1C | i
C=C(c1ccccc1)n1c(=O)[nH]c2ccccc21 | i
Cc1cccc(OCC(=O)Nc2ccc(N3CCCC3)cc2)c1C | 66.0%*
CCCOc1ccc(-c2nc3s/c(=C\c4ccc(OC)c(OC)c4)c(=O)n3n2)cc1 | i
COc1ccc(-c2nc(S(=O)(=O)c3ccc(Cl)cc3)c(NCc3ccco3)o2)cc1 | i
Cc1c(CNC(=O)c2ccc([N+](=O)[O-])cc2)cnn1C | i
SMILES | ST2 inh
COc1ccc(Br)cc1/C=C1/SC(N2CCOCC2)=NC1=O | i
Cc1c(C(=O)NCC2CCCO2)oc2ccc(S(=O)(=O)N3CC(C)CC(C)C3)cc12 (stereo unspecified) | i
Cc1ccc(S(=O)(=O)Cc2noc([C@@H]3C[C@@H](O)CN3Cc3c[nH]c4ccccc34)n2)cc1 | i
COc1ccccc1NS(=O)(=O)c1ccc(C(C)(C)C)cc1 | i
Cc1noc([C@@H]2C[C@H](NC(=O)c3ccco3)CN2C)n1 | i
CCOc1ccccc1N1CCN(Cc2ccc(OC)cc2OC)CC1 | i
COc1cc(/C=C(\C#N)c2nc3ccccc3s2)cc(OC)c1OC | 34.0%*
O=C(Nc1c(-c2ccccc2)nc2ccccn12)c1ccc([N+](=O)[O-])cc1 | i
COc1cccc(C2C(C#N)=C(N)OC3=C2C(=O)CC(c2ccccc2)C3)c1OC (stereo unspecified) | i
Cc1ccc(C(=O)N2CCN(C(=O)c3ccccc3)C2c2ccc(N(C)C)cc2)cc1 (stereo unspecified) | i
O=C(CN1C(=O)/C(=C\c2cccc(Cl)c2)Sc2ccccc21)NCc1cccnc1 | i
COc1cc(NS(=O)(=O)c2ccc(Cl)cc2)c(OC)cc1NC(=O)c1ccccc1 | i
N#Cc1c(-n2ncnc2-c2cccs2)sc2c1CCCCC2 | 44.0%*
COc1cc(-c2nc3sc4c(c3c(=O)[nH]2)CCCC4)ccc1O | i
COc1ccc(C(CC(=O)N2CCN(c3cnccn3)CC2)c2ccccc2)cc1 (stereo unspecified) | i
COc1ccc2nc3oc(C(=O)N4CCOCC4)cc3cc2c1 | i
COc1cccc(N2CC(NC(=O)C3CCCCC3)CC2=O)c1 (stereo unspecified) | i
Cc1c(N=Cc2cc([N+](=O)[O-])ccc2N2CCCCCC2)c(=O)n(-c2ccccc2)n1C | 42.0%*
O=C(Nc1c(-c2ccc(F)cc2)nc2ccccn12)C1CCCCC1 | i
Cc1nc2ccccc2c2c1C(=O)N(c1ccc(F)cc1F)C2=O | i
O=C(O)c1cccc(NC(=O)c2cccc(S(=O)(=O)Nc3ccc(Cl)cc3)c2)c1 | i
NC(N)=NS(=O)(=O)c1ccc(N=Cc2cc(Br)cc(Br)c2O)cc1 | i
O=[N+]([O-])c1ccc(C2CNC(c3ccccc3)O2)cc1 (stereo unspecified) | i
COc1ccccc1/C=C/C1=NC(=C\c2ccccc2[N+](=O)[O-])/C(=O)O1 | i
CCN(CCNS(C)(=O)=O)c1ccc(N)c(C)c1 | 35.0%*

Compound activity as filed in PubChem.
